According to PubChem BioAssay AID1159580 (chemical genetic matrix, 2015):
Where “and” joins values, the source holds several entries; their conditions need not be identical. Identical values can stand only once. Hit rate of the full screen: of about 5,500 compounds, about 2,000 (36%) were called active. Roughly 18% stayed inconclusive and do not appear here. Rule as the data show it: active = normalized growth mostly below about 0.91 (no sharp cut-off); inconclusive = no clear call, values can overlap the other calls; inactive = mostly above about 0.92. Some of the results follow.

Assay: chemical genetic growth profiling, strain panel (AID 1159580);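 also: tested at 20 µM; growth read once vehicle control cultures reached saturation at 30 °C; 1 = growth at the plate median or of vehicle wells; lower values mean less growth of the strain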
Conditions: S. cerevisiae deletion strains, growth OD

Measured: normalized growth

CC1(C)C(=O)C=C[C@@]2(C)C1C=C[C@]1(C)C2CC[C@@]2(C)[C@H](c3ccoc3)OC(=O)C3OC321 (some centres not stated)
active: locus YDR137W, strain rgp1, hits give low values 0.663 | locus YDR159W, strain sac3, hits give low values 0.843 | locus YDR392W, strain spt3, hits give low values 0.314 | locus YJL129C, strain trk1, hits give low values 0.867 | locus YLR039C, strain RIC1, hits give low values 0.624 | locus YLR262C, strain YPT6 (second series), hits give low values 0.67 | locus YLR320W, strain mms22, hits give low values 0.838 | locus YLR418C, strain cdc73, hits give low values 0.655 | locus YMR205C, strain PFK2, hits give low values 0.841 | locus YNL071W, strain lat1, hits give low values 0.695 | locus YNL307C, strain MCK1, hits give low values 0.867 | locus YOR184W, strain ser1, hits give low values 0.715
inactive: locus YAL013W, strain DEP1, hits give low values 0.949 | locus YAL021C, strain ccr4, hits give low values 1.02 | locus YAL026C, strain drs2, hits give low values 0.972 | locus YAL030W, strain snc1, hits give low values 0.985 | locus YBL061C, strain skt5, hits give low values 0.974 | locus YBR009C, strain hhf1, hits give low values 0.915 | locus YBR021W, strain FUR4, hits give low values 1.01 | locus YBR023C, strain chs3, hits give low values 0.981 | locus YBR171W, strain sec66, hits give low values 0.971 | locus YBR229C, strain ROT2, hits give low values 0.986 | locus YBR231C, strain swc5, hits give low values 1 | locus YBR279W, strain paf1, hits give low values 0.964 | locus YCL011C, strain gbp2, hits give low values 0.981 | locus YCL016C, strain dcc1, hits give low values 0.98 | locus YCL029C, strain bik1, hits give low values 0.986 | locus YCL061C, strain MRC1, hits give low values 0.971 | locus YCL069W, strain vba3, hits give low values 1 | locus YCR088W, strain abp1, hits give low values 1 | locus YDL005C, strain med2, hits give low values 0.988 | locus YDL035C, strain GPR1, hits give low values 0.979 | locus YDL040C, strain nat1, hits give low values 1 | locus YDL074C, strain BRE1, hits give low values 0.862 | locus YDL101C, strain DUN1, hits give low values 0.957 | locus YDL134C, strain PPH21, hits give low values 0.948 | locus YDL185W, strain tfp1, hits give low values 0.998 | locus YDL192W, strain arf1, hits give low values 0.94 | locus YDR001C, strain nth1, hits give low values 0.991 | locus YDR069C, strain doa4, hits give low values 1 | locus YDR101C, strain arx1, hits give low values 0.978 | locus YDR150W, strain NUM1, hits give low values 0.996 | locus YDR162C, strain NBP2, hits give low values 0.888 | locus YDR195W, strain ref2 1.02 | locus YDR297W, strain sur2, hits give low values 0.985 | locus YDR318W, strain mcm21, hits give low values 0.939 | locus YDR334W, strain swr1, hits give low values 0.983 | locus YDR335W, strain msn5, hits give low values 0.998 | locus YDR388W, hits give low values 0.984 | locus YDR502C, strain sam2, hits give low values 0.948 | locus YEL003W, strain gim4, hits give low values 0.979 | locus YEL037C, strain rad23, hits give low values 0.992 | locus YEL061C, strain CIN8 (second series), hits give low values 0.997 | locus YEL061C, strain CIN8, hits give low values 0.983 | locus YER015W, strain faa2, hits give low values 0.985 | locus YER016W, strain bim1, hits give low values 0.993 | locus YER110C, hits give low values 0.986 | locus YER111C, strain swi4, hits give low values 0.994 | locus YER155C, strain BEM2 (second series), hits give low values 0.894 | locus YER155C, strain BEM2, hits give low values 0.953 | locus YER167W, strain BCK2, hits give low values 0.976 | locus YFR010W, strain ubp6, hits give low values 1 | locus YGL078C, strain dbp3, hits give low values 0.993 | locus YGL086W, strain mad1, hits give low values 0.948 | locus YGL167C, strain pmr1, hits give low values 0.967 | locus YGL173C, strain kem1, hits give low values 0.97 | locus YGL227W, strain vid30, hits give low values 0.991 | locus YGL240W, strain doc1, hits give low values 1.02 | locus YGL248W, strain PDE1, hits give low values 0.974 | locus YGL253W, strain hxk2, hits give low values 0.992 | locus YGR135W, strain pre9, hits give low values 0.953 | locus YGR252W, strain gcn5, hits give low values 0.912 | locus YHR013C, strain ard1, hits give low values 0.916 | locus YHR027C, strain rpn1, hits give low values 0.971 | locus YHR030C, strain SLT2, hits give low values 0.915 | locus YHR079C, strain IRE1 (second series), hits give low values 0.977 | locus YHR079C, strain IRE1, hits give low values 0.943 | locus YHR094C, strain hxt1, hits give low values 0.989 | locus YHR129C, strain ARP1, hits give low values 0.926 | locus YHR142W, strain chs7, hits give low values 0.987 | locus YHR200W, strain rpn10, hits give low values 0.986 | locus YIL066C, strain RNR3, hits give low values 0.897 | locus YIL073C, strain SPO22, hits give low values 0.953 | locus YIL125W, strain kgd1, hits give low values 0.993 | locus YIR030C, strain dcg1, hits give low values 0.98 | locus YJL092W, strain hpr5, hits give low values 0.997 | locus YJL095W, strain BCK1 (second series), hits give low values 0.967 | locus YJL095W, strain BCK1, hits give low values 0.799 and 0.923 | locus YJL115W, strain asf1, hits give low values 1 | locus YJL134W, strain LCB3, hits give low values 0.997 | locus YJL154C, strain vps35, hits give low values 0.995 | locus YJL164C, strain tpk1, hits give low values 0.967 | locus YJL166W, strain qcr8, hits give low values 0.919 | locus YJL168C, strain set2, hits give low values 0.964 | locus YJL187C, strain SWE1 (second series), hits give low values 0.951 | locus YJL187C, strain SWE1, hits give low values 0.987 | locus YJR066W, strain TOR1, hits give low values 0.894 | locus YKL009W, strain mrt4, hits give low values 0.995 | locus YKL068W, hits give low values 0.998 | locus YKL085W, strain MDH1 (second series), hits give low values 0.985 | locus YKL085W, strain MDH1, hits give low values 0.985 | locus YKL160W, strain elf1, hits give low values 0.973 | locus YKL190W, strain CNB1, hits give low values 0.992 | locus YKR001C, strain vps1, hits give low values 0.949 | locus YKR026C, strain gcn3, hits give low values 0.995 | locus YKR091W, strain srl3, hits give low values 0.992 | locus YLL001W, strain dnm1, hits give low values 0.99 | locus YLL026W, hits give low values 0.986 | locus YLL041C, strain sdh2, hits give low values 0.989 | locus YLR027C, strain aat2, hits give low values 0.959 | locus YLR058C, strain SHM2, hits give low values 0.97 | locus YLR102C, strain apc9, hits give low values 0.992 | locus YLR113W, strain HOG1, hits give low values 0.957 | locus YLR221C, strain rsa3, hits give low values 0.959 | locus YLR258W, strain gsy2, hits give low values 0.997 | locus YLR268W, strain sec22, hits give low values 0.911 | locus YLR330W, strain CHS5, hits give low values 0.954 | locus YLR342W, strain FKS1, hits give low values 0.924 | locus YLR357W, strain rsc2, hits give low values 1.03 | locus YLR370C, strain arc18, hits give low values 0.988 | locus YLR371W, strain rom2, hits give low values 0.933 | locus YLR384C, strain iki3, hits give low values 0.99 | locus YML016C, strain PPZ1, hits give low values 0.991 | locus YML032C, strain rad52, hits give low values 0.944 | locus YML120C, strain ndi1, hits give low values 0.994 | locus YML124C, strain tub3, hits give low values 0.983 | locus YMR058W, strain fet3, hits give low values 0.976 | locus YMR078C, strain ctf18, hits give low values 0.956 | locus YMR125W, strain sto1, hits give low values 0.969 | locus YMR129W, hits give low values 0.984 | locus YMR223W, strain ubp8, hits give low values 0.963 | locus YMR231W, strain pep5, hits give low values 0.964 | locus YMR307W, strain GAS1, hits give low values 0.81 | locus YNL067W, strain RPL9B, hits give low values 0.973 | locus YNL183C, strain NPR1, hits give low values 0.921 | locus YNL209W, strain ssb2, hits give low values 0.984 | locus YNL233W, strain BNI4, hits give low values 0.955 | locus YNL248C, strain rpa49, hits give low values 0.978 | locus YNL250W, strain rad50, hits give low values 0.987 | locus YNL271C, strain bni1, hits give low values 0.983 | locus YNL298W, strain CLA4, hits give low values 0.989 | locus YNL322C, strain KRE1 (second series), hits give low values 1.01 | locus YNL322C, strain KRE1, hits give low values 0.983 | locus YNR049C, strain mso1, hits give low values 0.985 | locus YNR052C, strain pop2, hits give low values 0.951 | locus YOL006C, strain TOP1, hits give low values 0.959 | locus YOL012C, strain htz1 0.78 | locus YOL147C, strain pex11, hits give low values 0.961 | locus YOR001W, strain rrp6, hits give low values 0.991 | locus YOR061W, strain CKA2, hits give low values 0.983 | locus YOR069W, strain VPS5, hits give low values 0.992 | locus YOR070C, strain gyp1, hits give low values 0.952 | locus YOR080W, strain dia2, hits give low values 0.992 | locus YOR083W, strain WHI5, hits give low values 0.977 | locus YOR106W, strain vam3, hits give low values 0.972 | locus YOR136W, strain idh2, hits give low values 0.979 | locus YOR144C, strain elg1, hits give low values 0.957 | locus YOR231W, strain MKK1, hits give low values 0.936 | locus YOR265W, strain rbl2, hits give low values 0.986 | locus YOR270C, strain vph1, hits give low values 0.905 | locus YOR290C, strain snf2, hits give low values 0.938 | locus YOR316C, strain cot1, hits give low values 0.983 | locus YPL051W, strain arl3, hits give low values 0.945 | locus YPL078C, strain atp4, hits give low values 0.979 | locus YPL106C, strain sse1, hits give low values 0.942 | locus YPL240C, strain hsp82, hits give low values 0.985 | locus YPL256C, strain CLN2, hits give low values 0.92 | locus YPR119W, strain clb2, hits give low values 0.979 | locus YPR141C, strain kar3, hits give low values 0.977 | locus YPR163C, strain tif3, hits give low values 0.938 | locus YPR167C, strain met16, hits give low values 0.973 | strain wtn01, hits give low values 0.952
